Bioassay records deposited in PubChem by National Center for Advancing Translational Sciences (NCATS).
Methyltransferases – Primary Screen for Target Class Profiling of Small Molecule Inhibitors of Methyltransferases. purified enzyme, MTase-Glo SAH luminescence; active compounds read low. calls only at 40 µM. actives 3.9% (n = 25,000). AID 1745853, 2022; call rule not given here
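Each enzyme was assayed with SAM and its substrate. SAH formation detected by MTase-Glo luminescence; single-point 40 uM screen[…].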
Calls only; n = inactive; + = active, no number. The entries come from a sample that favours hits as a whole.

SMILES	Methyltransferases
CCN(CCCNC(=O)CCCc1nnc2n3nc(C)nc3c3ccccc3n12)c1cccc(C)c1	n
O=C(Nc1ccc(Cl)cc1)c1nc(Nc2ccccc2)c2ccccc2n1	n
C=C1C(=O)O[C@@H]2CC(C)=C([C@@H](C)CCCO)[C@@H](OC(=O)C(C)C)[C@H]12	+
O=c1[nH]c2ccccc2n1C1CCN(S(=O)(=O)c2ccc(-n3cnnn3)cc2)CC1	n
CC(CN1C(=O)c2cc3occc3n2CC1(C)C(=O)NC1CCCCCCC1)c1ccccc1 (configuration not stated)	n
CCOC(=O)c1cc2n(n1)CC(C)(C(=O)NCc1ccc(F)cc1)N(Cc1ccccc1OCC)C2=O (configuration not stated)	n
CSc1cccc(N2C(=O)CSc3c(c4ccccc4n3C)C2C(=O)NCc2ccc(F)cc2)c1 (configuration not stated)	n
CC[C@H]1CN(C(C)=O)CC[C@H]1CC(=O)Nc1ccccc1	n
CN(C)c1ccc(CNC(=O)CCCn2ccc3cc(S(=O)(=O)N4CCCC4)ccc32)cc1	n
COc1ccc(N(C(=O)Nc2c(C)cccc2C)c2cc(Nc3ccc(N4CCN(C)CC4)cc3)ncn2)c(OC)c1	+
c1ccc(CCCN2CC[C@H](c3nc4ccccc4s3)C2)cc1	n
CCCNC(=O)c1ccc2c(=O)nc3c(-c4ccc(OC)cc4)n[nH]n3c2c1	n
Cc1cnc(-c2cccnc2)n1CC1CCN(S(=O)(=O)c2ccccc2)CC1	n
CN(C)c1cc(N2CCCC(NC(=O)C3CCC3)C2)ncn1 (configuration not stated)	n
Cc1cnc(Nc2ccc(CN3CCOCC3)cc2)nc1Nc1cccc(S(=O)(=O)NC(C)(C)C)c1	+
CCN1C(=O)c2cc(C(=O)NCc3cccc(OC)c3)nn2CC1(C)C(=O)NC1CCCC1 (configuration not stated)	n
Cn1cccc1CN1CC(F)(F)C[C@H]1c1nnc(C2CC2)o1	n
CC1=C(C(=O)OCc2ccccc2)C(c2ccc(-c3ccccc3)cc2)NC(=O)N1CCCCCC(=O)O (configuration not stated)	+
CC1(C(=O)NC2CCCC2)Cn2c(ccc2-c2ccco2)C(=O)N1c1ccc(F)cc1 (configuration not stated)	n
CCCn1c(=O)c2cc(Cl)ccc2n2c(SCC(=O)NC(C)CC)nnc12 (configuration not stated)	n
COC(=O)C(Cc1c[nH]c2ccccc12)NC(=O)c1ccc(Br)cc1 (configuration not stated)	n
CN(C)C[C@@H]1CN(S(C)(=O)=O)C[C@H]1NC(=O)c1ccc2[nH]ccc2c1	n
CC1(C(=O)NC2CCCCC2)Cn2c(ccc2-c2ccccc2)C(=O)N1Cc1ccco1 (configuration not stated)	n
CCCn1cc(C(=O)N2C[C@@H](N(C)C)[C@H](c3ccc(C)cc3)C2)c(C)n1	n
CCOC(=O)c1ccc(NS(=O)(=O)c2ccc3c(c2)n(C)c(=O)n3C)cc1	n
SMILES	Methyltransferases
COc1cccc(-c2cn(-c3ccc(CCN4CCC(O)CC4)cc3)c3ncnc(N)c23)c1	+
COC(=O)c1cccc(NC(=O)N2Cc3c(sc4c3CCCC4)-n3cccc3C2c2cc(F)cc(F)c2)c1 (configuration not stated)	n
CC(CCc1ccccc1)NCC(O)c1ccc(O)c(C(N)=O)c1 (configuration not stated)	n
CC1(C(=O)NC2CCCCCCC2)Cn2c(cc3occc32)C(=O)N1c1cccc(Cl)c1 (configuration not stated)	n
CCOC(=O)c1cc2n(n1)CC(C)(C(=O)NC1CCCCC1)N(c1cccc(C)c1C)C2=O (configuration not stated)	n
CC(C)c1nc2c(NC(=O)Nc3cccc(Cl)c3)cccn2n1	n
COc1cc(OC)cc(C(=O)Nc2ccc(Cl)c(-c3nc4ccc(N(C)C)cc4[nH]3)c2)c1	+
COc1cccc(NC(=O)c2cc3n(n2)CC(C)(C(=O)NC2CCCCCC2)N(C)C3=O)c1 (configuration not stated)	n
Cc1cnc(Nc2cccc(CN3CCOCC3)c2)nc1Nc1cccc(S(=O)(=O)NC(C)(C)C)c1	n
O=C(Cc1cccc(Cl)c1)N1CCC(C(=O)N2CCC(c3ccccc3)CC2)CC1	n
COc1ccc(-c2cc3n(n2)CC(C)(C(=O)NCc2ccccc2)N(CCc2ccco2)C3=O)cc1 (configuration not stated)	n
Cc1ccc(C)c(Cn2nc3n(Cc4ccccc4)c(=O)c4ccccc4n3c2=O)c1	n
NC1(c2ccc(-c3nc4ccn5c(=O)[nH]nc5c4cc3-c3ccccc3)cc2)CCC1	+
C=C1CC2OC(=O)C(=C)C2C(OC(=O)/C(C)=C\C)CC2(C)OC1=CC2=O (configuration not stated)	n
Cn1cc(-c2ccc3c(c2)CCN3C(=O)Cc2cccc(C(F)(F)F)c2)c2c(N)ncnc21	n
COc1cc(/C=C/C(=O)OC[C@H]2O[C@@H](OC3OC=C(C(=O)O)C4C(O)CC(C)(O)C34)[C@H](O)[C@@H](O)[C@@H]2O)cc(OC)c1O (some centres not stated)	+
O=C(CCc1nnc2n(Cc3ccccc3Cl)c(=O)c3ccccc3n12)NCCN1CCCC1	n
CCCNS(=O)(=O)c1ccc(Cl)c(-c2nnc(-c3ccccc3)o2)c1	n
COc1ccc(OC)c(S(=O)(=O)N2CCc3nc(-c4ccccc4)[nH]c3C2)c1	n
COCC(=O)Nc1ccc(-c2noc([C@@H]3CCCN3Cc3ncc[nH]3)n2)cn1	n
C=CC(=O)Nc1cccc(Oc2nc(Nc3ccc(N4CCN(C)CC4)cc3)ncc2Cl)c1	+
CCN(CC)c1nc2c(S(=O)(=O)c3ccc(C(C)C)cc3)nnn2c2ccccc12	n
